Source: PubChem BioAssay (NCATS)
Inconclusive results are not listed. A number with no mark means an inactive call. Activity calls are given as the source filed them. Calls come from the whole dose curve; as a rule, active = well fitted curve in either direction with a large enough effect (not every such curve was filed as active); inconclusive = small, poorly fitted or top-dose-only effect, or another doubt; inactive = flat fitted curve, though single readings scatter. Starred links: 1 amine or outer side, 2 acyl side, 3 side chain; linkers in the order of their positions; H or OH if unused. Positions of bridges follow the written chain, without caps; N, C: chain ends. Non-standard residues stand in square brackets, D forms with d. Residues, ends and D or L forms follow the SMILES beside them. *: point of attachment. X1 = NC1=N[C@@H](O)C[C@@H]([C@@H](N[*:1])C(=O)[*:2])N1; ΔAla(Z-3-ureido) = NC(=O)N/C=C(\N)C(=O)O; β3hOrn = NCCC[C@H](N)CC(=O)*; Dap = NC[C@H](N)C(=O)O
% is set by controls: 0 for no effect and ±100 for the full control effect.

The compounds below were run against Mitogen-activated protein kinase 10 (Mus musculus) (UniProt Q61831) (assay: JNK3 AlphaScreen Assay (AID 530;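 note: kinase came from lysate of stimulated human HepG2 cells; signal reports phosphorylation of biotinylated GST-cJun 1-79 at Ser73 with 10 µM ATP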)). Settings: JNK3 lysate, c-Jun phosphorylation; series mostly up to 25.6 µM; activity change, negative = inhibition: at the top concentration.
Method in brief: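 Kinase buffer: 20 mM Tris-HCl pH 7.6, 10 mM MgCl2, 1 mM DTT, 0.1 mM Na3VO4, 0.01% Tween-20; ATP 10 uM. Substrate biotin-GST-cJun(1-79), enzyme from activated HepG2 lysates. Detection by Ser73 phospho-antibody AlphaScreen.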
For `COCCOC(=O)C1=C(C)NC(C)=C(C(=O)OC(C)C)[C@H]1c1cccc([N+](=O)[O-])c1`, the “activity change, negative = inhibition” value was -3.9%. `C=C1CC23C[C@H]4[C@@H]5[C@@]6(C)C[C@H](OC(=O)c7ccccc7)[C@@H](OC(C)=O)[C@]57[C@@H]2[C@@H](OC(C)=O)[C@H]1[C@@H](O)[C@H]3[C@H]7N4C6` was tested, and the “activity change, negative = inhibition” value was 6.99%. In the case of `O=C(N/N=C\c1ccc([N+](=O)[O-])o1)c1ccc(O)cc1`, the “activity change, negative = inhibition” value is reported as 10.2%. With `C[C@@H](CNC1CCCCC1)OC(=O)c1ccccc1` the “activity change, negative = inhibition” value was -6.66%. With `CCOC(=O)O[C@@H](C)OC(=O)[C@@H]1N2C(=O)[C@@H](NC(=O)[C@@H](N)c3ccccc3)[C@H]2SC1(C)C` the “activity change, negative = inhibition” value was 0.542%. `Cc1cccc(CN2CCN([C@@H](c3ccccc3)c3ccc(Cl)cc3)CC2)c1` was tested, and the “activity change, negative = inhibition” value was -10.7%. In the case of `Cc1ccsc1/C=C\C1=NCCCN1C`, the “activity change, negative = inhibition” value is reported as 5.17%. With `CC(=O)O[C@H]1C[C@H]2CC[C@@H]3[C@@H](CC[C@]4(C)[C@H](OC(C)=O)[C@H]([N+]5(C)CCCCC5)C[C@@H]34)[C@]2(C)C[C@H]1[N+]1(C)CCCCC1` the “activity change, negative = inhibition” value was -4%. With `COc1cc(OC)c2c(c1Cl)O[C@@]1(C2=O)[C@H](C)CC(=O)C[C@@H]1OC` the “activity change, negative = inhibition” value was 3.21%. In the case of `O[C@H](c1cc(C(F)(F)F)nc2c(C(F)(F)F)cccc12)[C@H]1CCCCN1`, the “activity change, negative = inhibition” value is reported as -0.431%. With `O=C(O)COCCN1CCN([C@@H](c2ccccc2)c2ccc(Cl)cc2)CC1` the “activity change, negative = inhibition” value was 2.73%. In the case of `C[C@H](NCCC(c1ccccc1)c1ccccc1)c1ccccc1`, the “activity change, negative = inhibition” value is reported as -2.14%. With `NCCC[C@H](N)CC(=O)N[C@H]1CNC(=O)[C@@H]([C@@H]2C[C@H](O)N=C(N)N2)NC(=O)/C(=C/NC(N)=O)NC(=O)[C@@H](CO)NC(=O)[C@@H](CO)NC1=O` (β3hOrn-[Dap][dS][dS][ΔAla(Z-3-ureido)][X1]; lactam 1-C) the “activity change, negative = inhibition” value was 10.9%. `C=CCO[C@@H](Cn1ccnc1)c1ccc(Cl)cc1Cl` was tested, and the “activity change, negative = inhibition” value was -6.41%. For `CC1(C)[C@@H](OC(=O)CCC(=O)O)CC[C@@]2(C)[C@H]1CC[C@@]1(C)[C@H]2C(=O)C=C2[C@H]3C[C@](C)(C(=O)O)CC[C@]3(C)CC[C@@]21C`, the “activity change, negative = inhibition” value was 0.657%. For `COc1ccc([C@@H]2CC(=O)c3c(O)cc(O)cc3O2)cc1O`, the Potency was “inactive”. For `OCCOCCN1CCN([C@@H](c2ccccc2)c2ccc(Cl)cc2)CC1`, the “activity change, negative = inhibition” value was 0.401%. With `C[C@H](CCC(=O)O)[C@H]1CC[C@@H]2[C@@H]3[C@@H](O)C[C@H]4C[C@@H](O)CC[C@@]4(C)[C@H]3CC[C@@]21C` the “activity change, negative = inhibition” value was -2.02%. In the case of `CN1CCO[C@H](c2ccccc2)c2ccccc2C1`, the “activity change, negative = inhibition” value is reported as -0.806%. With `O=C(N[C@@H](CO)[C@@H](O)c1ccc([N+](=O)[O-])cc1)C(Cl)Cl` the “activity change, negative = inhibition” value was -3.52%.
